Sampled rows, rich in hits. Any-hit rate of the full collection: about 2.5%.
ANO1 block – blocks the mouse calcium-activated chloride channel TMEM16A | Q8BHY3 | HEK293 TMEM16A/YFP iodide influx fluorescence, ionomycin | normalized B-score (activity score, 25-100; higher = stronger inhibition) at 10 µM | actives 1.2% (n = 310,000) | AID 588511;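 active = ratio plate-corrected score three or more library SD toward inhibition, starting fluorescence score within five deviations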;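 note: score derived from kinetic fluorescence span divided by baseline fluorescence per well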
PKA-R2B activ – PKA-R2B complex activation | P22694+P31323 | PKA-R2B holoenzyme dissociation, Cy5-IP20 fluorescence polarization; R2B truncated from residue 108, S112A mutant; 0% DMSO only, 100% 113 µM cGMP | activation, % at 11.4 µM | actives 0.079% (n = 340,000);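 active = activation above a cutoff set at the mean over all compounds plus 3 SD, cut at about 18% in these data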;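 note: higher means more holoenzyme dissociation and a rise in polarization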
Target sequence (P31323 whole entry, looked up, other chains not shown, the tested form may be a part): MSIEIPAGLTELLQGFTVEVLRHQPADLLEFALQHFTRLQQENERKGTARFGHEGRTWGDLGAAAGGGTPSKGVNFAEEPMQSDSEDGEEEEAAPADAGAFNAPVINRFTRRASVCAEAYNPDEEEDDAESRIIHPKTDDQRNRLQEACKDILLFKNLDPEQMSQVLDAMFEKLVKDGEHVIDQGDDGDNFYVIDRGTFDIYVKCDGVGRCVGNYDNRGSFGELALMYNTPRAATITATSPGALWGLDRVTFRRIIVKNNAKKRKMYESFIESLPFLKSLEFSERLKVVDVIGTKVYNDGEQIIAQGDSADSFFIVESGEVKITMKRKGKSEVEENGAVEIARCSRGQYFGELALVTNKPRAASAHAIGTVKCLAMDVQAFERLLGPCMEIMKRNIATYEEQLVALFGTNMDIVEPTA
CHT block – inhibitors of human choline transporter CHT. Q9GZV3. CHT-expressing cells, membrane potential dye, choline response; active compounds read low. B-score at 10 µM. actives 0.86% (n = 310,000). AID 488975;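 active = B-score over 3 SD under the library average, and starting fluorescence ratio not unusually high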;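 note: choline stimulus applied at its EC90 after an EC20 pre-addition; B-score computed on integrated fluorescence ratio after choline addition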
PKA-R1A act – activators of PKA-R1A complex; PKA-R1A dissociation, Cy5-IP20 fluorescence polarization; scaled: DMSO 0%, 113 µM cGMP 100%; P00514+P68181; activation, % at 11.4 µM; actives 0.083% (n = 340,000); AID 504707;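 active = percent activation above the mean of all tested compounds plus 3 SD, cut at about 19% in these data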;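 note: higher means more PKAc released from R1A so a rise in polarization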
TMEM16A act – mouse TMEM16A channel activation, primary screen. B-score at 10 µM. Q8BHY3. HEK293 TMEM16A/YFP-H148Q/I152L, iodide quench fluorescence; active compounds read low. actives 0.3% (n = 340,000);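 active = fluorescence-ratio B-score plate-corrected deviation score at least 3 library SD below zero, with starting fluorescence score within 5 deviations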;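 note: channel opened by trigger with iodide after compound preincubation; score built on the fluorescence ratio of max minus min over baseline; more negative score means more quench and so TMEM16A activation or potentiation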
CHT PAM – allosterically activates the human high affinity choline transporter | Q9GZV3 | CHT-expressing cells, membrane potential dye, choline EC20; active compounds read high; LV-AA mutant CHT in HEK293 cells | B-score at 10 µM | actives 0.49% (n = 310,000) | AID 488977;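 active = initial fluorescence not abnormally high and integrated response B-score, plate-corrected, over 3 SD above library mean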
CHT block conf – confirmation of human choline transporter CHT inhibitors; shares compounds with CHT block; actives 70% (n = 2,400); CHT activity remaining % of control (active compounds read low), % at 10 µM; AID 493221; CHT-expressing cells, choline membrane potential dye; LV-to-AA substituted CHT, HEK293 cells;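 active = choline transporter activity left, mean of duplicates at 10 µM, below buffer-only control mean minus 3 SD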;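 note: depolarization triggered by choline at its EC90 following an EC20 pre-addition; 0% = hemicholinium-3 full block and 100% = buffer-only control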
HEK293 MPD ctr – activity in parental HEK293 cells lacking CHT; membrane potential ratio readout (active if shifted either direction beyond buffer ±3SD; no single direction) at 10 µM; membrane potential dye, choline response; active = decrease or increase beyond buffer ±3SD; shares compounds with CHT block; actives 4% (n = 2,400);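 note: parental cells lack the transporter so any hit is non-specific; ratio is peak minus trough fluorescence over baseline after EC90 choline challenge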
Starred values were filed as active, the others as inactive.

Cc1c(Cl)cccc1NC(=O)C1CCN(S(C)(=O)=O)CC1 was read as ANO1 block inactive, PKA-R2B activ 0, CHT block inactive, PKA-R1A act 8, TMEM16A act inactive and CHT PAM inactive.
CC(C)C[C@H]1CN=C(N(C)C)N1CCc1cccc(F)c1 was read as PKA-R2B activ -13, PKA-R1A act -10 and TMEM16A act inactive.
`Cc1c(Br)c(C(F)(F)F)nn1CC(=O)NCc1ccco1` gave ANO1 block inactive, PKA-R2B activ -3, CHT block -7.7*, PKA-R1A act -1, TMEM16A act inactive, CHT PAM inactive, CHT block conf inactive and HEK293 MPD ctr inactive.
Screening CC(=O)N1CCN(C(=O)c2cccc(S(=O)(=O)N3CCN(c4ccccc4)CC3)c2)CC1 returned PKA-R2B activ 11, PKA-R1A act 2 and TMEM16A act inactive.
For Nc1nc(SCC(=O)Nc2ccc3c(c2)OCO3)n[nH]1 the results were ANO1 block inactive, PKA-R2B activ 0, CHT block -5.1*, PKA-R1A act 1, TMEM16A act inactive, CHT PAM inactive, CHT block conf inactive and HEK293 MPD ctr inactive.
Screening CCn1cc(/C=C(\NC(=O)c2ccccc2F)C(=O)NCCCn2ccnc2)c2ccccc21 returned ANO1 block inactive, PKA-R2B activ 9, CHT block -7.2*, PKA-R1A act 7, TMEM16A act inactive, CHT PAM inactive, CHT block conf 28%* and HEK293 MPD ctr inactive.
O=C1CCCN1CCCNc1nc2c(S(=O)(=O)c3ccc(Br)cc3)nnn2c2ccccc12 was read as ANO1 block inactive, PKA-R2B activ -17, CHT block inactive, PKA-R1A act -6, TMEM16A act inactive and CHT PAM inactive.
For CC(C)(C)S(=O)(=O)/C(C#N)=N/Nc1ccc(Cl)cc1 the results were ANO1 block inactive, PKA-R2B activ 0, CHT block -5.5*, PKA-R1A act 9, TMEM16A act inactive, CHT PAM inactive, CHT block conf 47%* and HEK293 MPD ctr inactive.
`COc1ccc(C(=O)NC(=S)NNC(=O)c2cccc(C)c2)cc1` gave ANO1 block 25*, CHT block -7.8*, TMEM16A act inactive, CHT PAM inactive, CHT block conf inactive and HEK293 MPD ctr inactive.
For Cc1ccc(C(=O)N/C(=C\c2cccs2)c2nc3ccccc3[nH]2)cc1 the results were ANO1 block inactive, PKA-R2B activ -5, CHT block -5*, PKA-R1A act 0, TMEM16A act inactive, CHT PAM inactive, CHT block conf 64%* and HEK293 MPD ctr inactive.
`CC1CCCN(S(=O)(=O)c2ccccc2[N+](=O)[O-])C1` (centres undefined) gave ANO1 block inactive, PKA-R2B activ 8, CHT block inactive, PKA-R1A act -4, TMEM16A act inactive and CHT PAM inactive.
`CCOC(=O)c1c(NC(=O)CCN2C(=O)c3cccc([N+](=O)[O-])c3C2=O)sc(C(=O)OC(C)C)c1C` gave ANO1 block inactive, PKA-R2B activ -1, CHT block -7.5*, PKA-R1A act -6, TMEM16A act inactive, CHT PAM inactive, CHT block conf 70%* and HEK293 MPD ctr inactive.
Screening CC/C=C\[C@H](O)[C@H](O)C1=C(C)C(=O)[C@]2(O1)C(=O)N[C@@](OC)(C(=O)c1ccccc1)C2O (some centres undefined) returned ANO1 block inactive, PKA-R2B activ -6, CHT block inactive, PKA-R1A act 7, TMEM16A act inactive and CHT PAM inactive.
Cc1cccc(C(=O)NC(=S)NNC(=O)COc2ccc(Cl)cc2)c1 was read as PKA-R2B activ 5, PKA-R1A act 7 and TMEM16A act inactive.
CCOC(=O)Cc1csc(SCC(=O)NC2CCC(C)CC2)n1 (centres undefined) was read as ANO1 block inactive, PKA-R2B activ -8, CHT block inactive, PKA-R1A act -6, TMEM16A act inactive and CHT PAM inactive.
CN(C)CCCn1c(=O)n(CCc2ccccc2)c(=O)c2c3c(sc21)CCCCC3 was read as ANO1 block inactive, PKA-R2B activ 3, CHT block -7.8*, PKA-R1A act 3, TMEM16A act inactive, CHT PAM inactive, CHT block conf 31%* and HEK293 MPD ctr inactive.
Cc1ccc(C)c(Nc2c([N+](=O)[O-])cc(C(=O)N3CC(=O)Nc4ccccc43)cc2[N+](=O)[O-])c1 was read as ANO1 block inactive, PKA-R2B activ -4, CHT block -5.9*, PKA-R1A act -8, TMEM16A act inactive, CHT PAM inactive, CHT block conf inactive and HEK293 MPD ctr inactive.
Screening N#CC1=C(Nc2ccccc2)SC=C(c2ccccc2)N=C1N1CCOCC1 returned PKA-R2B activ 4, PKA-R1A act -1 and TMEM16A act inactive.
Screening CCCN1CCN(C(=O)CCn2c(=O)c3cccn3c3cccnc32)CC1 returned ANO1 block inactive, PKA-R2B activ 3, CHT block inactive, PKA-R1A act 8, TMEM16A act inactive and CHT PAM inactive.
Screening CN(CCC#N)C(=O)CC(Cc1ccccc1)C1CCOC(C)(C)C1 (centres undefined) returned ANO1 block inactive, PKA-R2B activ 0, CHT block -6*, PKA-R1A act -2, TMEM16A act inactive, CHT PAM inactive, CHT block conf inactive and HEK293 MPD ctr inactive.
Screening O=c1c2ccccc2[nH]c(=S)n1CCN1CCCC1 returned ANO1 block inactive, PKA-R2B activ 2, CHT block -7*, PKA-R1A act -4, TMEM16A act inactive, CHT PAM inactive, CHT block conf 21%* and HEK293 MPD ctr inactive.
For O=c1[nH]cnc2nc(-c3ccccc3)c(-c3ccccc3)nc12 the results were ANO1 block inactive, PKA-R2B activ 5, CHT block inactive, PKA-R1A act 4, TMEM16A act inactive and CHT PAM inactive.

Screens deposited in PubChem by several laboratories.
